# Results from PubChem BioAssay (NCI).
# The panel holds about 83,000 compounds, 20% with a hit somewhere; the sample as a whole holds those more often.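 Results are percent growth after 48 hours of single-concentration exposure. 100 means growth as in untreated cells, lower positive values show inhibition; negative values down to -100 show cell death.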 Active and inactive are the calls of the source. Rule for the calls: active = growth percent below 10; inactive = the rest.
# Test system: HL-60(TB) leukemia
# Assay: NCI-60 one-dose screen, 48 h (100 = growth as untreated, 0 = no growth, -100 = all killed)
# Settings: 10 µM unless noted
row,SMILES,growth
1,Nc1c2c(nc3ccc(Br)cc13)CC(c1ccccc1)CC2=O (stereo not given),10.7% (inactive)
2,CCCCNC(=O)Oc1ccc(/C(=C(\C)c2ccc(OC)cc2)c2ccc(OCCN3CCCCC3)cc2)cc1,34.6% (inactive)
3,O=C1Cc2ccccc2C(=O)N1,67.6% (inactive)
4,CC1=CSC2=NC(c3ccc(Cl)c(Cl)c3)=CC(c3ccc(Cl)cc3)N12 (stereo not given),47.7% (inactive)
5,O=[N+]([O-])c1ccc(N/N=C(/C(=N/Nc2ccc([N+](=O)[O-])cc2)c2ccccc2)c2ccccc2)cc1,117% (inactive)
6,CCN(CC)C(=O)/C=C(/C)c1ccccc1,101% (inactive)
7,COc1ccc(/C=C(/C#N)n2nnc3cccc(F)c32)cc1,-9.75% (active)
8,Cn1cc(-c2cnc3ccc(NC(=O)Nc4ccc(F)c(Br)c4)cc3n2)cn1,13.5% (inactive)
9,Cc1ccc(Cl)cc1NC(=O)N(C)CCO,92% (inactive)
10,O=C(CCl)N(C1CCCCC1)C1CCCCC1,104% (inactive)
11,COc1ccc2sc3cccc(NCCN(C)C)c3c(=O)c2c1,-49.5% (active)
12,CC(=O)N1N=C(c2ccc(C(F)(F)F)cc2)CC1c1ccc2c(c1)OCO2 (stereo not given),95.6% (inactive)
13,COc1cc(C2CC(=O)c3c(C)nn(-c4nc5ccccc5[nH]4)c3C2)cc(OC)c1OC (stereo not given),132% (inactive)
14,C[C@]12CC[C@@H]3c4ccc(O)c([N+](=O)[O-])c4CC[C@H]3[C@@H]1CCC2=O,93.7% (inactive)
15,CC(C)(C)OC(=O)N1CCCN(CCNc2nccc(-c3c(-c4cccc(O)c4)nc4sccn34)n2)S1(=O)=O,104% (inactive)
16,N#Cc1ccc(-c2ccc3c(c2)NC(=O)/C3=C\c2ccc[nH]2)cc1,101% (inactive)
17,COc1ccc(-c2csc(NC(=O)N3CCN(c4cc5c(cc4F)c(=O)c(C(=O)O)cn5C4CC4)CC3)n2)cc1,-11.6% (active)
18,COc1cccc(CNc2ccc3ncnc(Nc4ccc(F)c(Cl)c4)c3c2)c1,93.6% (inactive)
19,COc1cc2nc3c(=O)n(-c4ccc(C#N)cc4)cnn3c(=O)c2cc1OC,92.1% (inactive)
20,COCCn1c(-c2csc(-c3cn(C)c4ccc(OC)cc34)n2)cc2cccnc21,55.8% (inactive)
21,CCCCOC1NC(=O)NC(=O)C1(F)C(=O)OCC (stereo not given),63.5% (inactive)
22,Cc1ncc(C(=O)Nc2ccc(CN3CCN(C)CC3)c(C(F)(F)F)c2)cc1C#Cc1cnc(NC2CC2)c2ncccc12,34.1% (inactive)
23,CC(=O)c1c(O)c(C)c(O)c2c1OC1=CC(=O)/C(=C(/C)N)C(=O)C12C (stereo not given),84.4% (inactive)
24,OCc1c(-c2ccccc2)nc2sccn12,130% (inactive)
25,COc1ccc(C(=O)c2cc(C)c(OC)c(C)c2)c(OC)c1N(C(=O)C(Cl)Cl)C(=O)C(Cl)Cl,-32% (active)
